# Data as given in the supplement of paper PMC11417369.
# ± gives the standard deviation of the averaged measurements. Whole data set: some 25,000 sequences, median “ln(normalized median fluorescence intensity)” near 8.6, cut for the highest 2% near 10. For the sample, the highest values were picked, then their nearest neighbours and some sequences at random.
# Test system: PfAP2-EXP AP2 domain (GST-tagged)
# Experiment: gcPBM binding intensity (ln(normalized median fluorescence intensity)); higher = stronger DNA binding
# Outline: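 Alexa488 anti-GST antibody, scanned at 488 nm, detected GST-tagged P. falciparum DNA-binding domains that had been expressed in E. coli and incubated for 1 h on an Agilent 4 × 180k array. The array carried primer-extended double-stranded 36-bp intergenic genomic probes and negative controls. Binding intensity is the highest Masliner-normalised natural-log median intensity across replicate spots of either orientation of each probe.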
row,Sequence,gcPBM binding intensity (ln)
1,TTTTCTTTTAAACATATATATATATATATATATATA [XGTACX_negctrl_site559],10.4 ± 0.23
2,AAGATGGTAAAGAATTGTACGCGCATATATATATTT [XGTACX_site3904],9.69 ± 0.42
3,ACATATTAATTATAAAGTACATATATATATATATAT [XGTACX_site4540],10.3 ± 0.18
4,GATCACTGAATAAAGGCACACATCTGACTAATTTTT [CACACA_site66],8.36 ± 0.39
5,AATTATATACATAAGTGTACATAATATATAAACATA [XGTACX_site793],8.31 ± 0.28
6,TCTTACGGATTCATTGTGCACATATATATATATATA [GTGCAC_site9896],10.2 ± 0.45
7,TAAATACATAAATACACACACATATATATATATATA [CACACA_site5549],10.2 ± 0.35
8,AAATGTACAGGACGCACACACATATATATATATATA [CACACA_site3674],10.4 ± 0.81
9,ATATATTTCTGTCAAGCACACATAATATTAATATAT [CACACA_site7993],8.86 ± 0.45
10,ATAAAAATGGTGTTAACACACACATATATATATATA [CACACA_site8089],10.1 ± 0.38
11,TATTAATTTTTATTATGTACATAAATAATTTATATT [XGTACX_site5456],8.39 ± 0.28
12,TGTAGATAAAATAAACGTACGTATTGATTTTTTTCA [XGTACX_site1610],8.26 ± 0.41
13,TATACTTTATATATTTTGTATATATATTTTTTTTAT [TGCATGCA_negctrl_site530],8.43 ± 0.31
14,AATAAAAATAATATAGTGCATAATATAAGGAAAAAA,9.07 ± 0.071
15,AGGAAAAAAGAAAAAACACACATAAATATATATATA [CACACA_site3085],9.64 ± 0.23
16,GAATAATCTAGAAACACACAAACACGACAAAAGAAA [CACACA_site4135],8.93 ± 0.55
17,TATATATATATAAAGGTGCATATCTTTACGTATGTC [GTGCAC_site9665],9.99 ± 0.11
18,AATGATTTTGATTAACGTACGTACAAATATATATAT [XGTACX_site6604],9.31 ± 0.057
19,ATATATTTAATATTCACACATAATTATTTTTACTCT [CACACA_site5438],8.59 ± 0.38
20,TAAATATAAACACAAACACACACATATATATATATA [CACACA_site7978],10.1 ± 0.42
21,GTTTATATTTAATTTTTTTGTTTTTTTGTGTAATTC [XGTACX_negctrl_site194],8.53 ± 0.47
22,TTATATATTTTTATGTGTACTTATATATATATATAT [XGTACX_site6211],10 ± 0.13
23,AAAAAAAAAAAAAATACACACACATATATATATATA [CACACA_site8698],10.1 ± 0.26

row,Sequence,gcPBM binding intensity (ln)
1,TATTCCCCCCAACACACACACACACCGACATACCAC [CACACA_site8723],10.2 ± 0.23
2,CAAGGAACCGGACACACACACATAAATGTATTTATA [CACACA_site4574],8.46 ± 0.5
3,TATATACATATATATACACACATATATATATTTTAT [CACACA_site3788],8.26 ± 0.4
4,CAAAATAAAAAATTCACACACATATAAATATAAATA [CACACA_site7065],8.54 ± 0.24
5,GTTAATATTTTTGGGGGTACTTAAAAAAAAAAAAAA [XGTACX_site1477],9.35 ± 0.26
6,CCCCCCCACGGACACACACACATACATACCACATAT [CACACA_site5303],10.3 ± 0.19
7,AAAACTATATTAATGTGTACACATCAAAATATTAAT [XGTACX_site6767],8.65 ± 0.13
8,TAAGTTCCCTTTGAATGTACATATAATGAAAAGAAA [XGTACX_site826],8.76 ± 0.37
9,AAAAAAAAAATTAAAACATGCATAAATAAATATATT [TGCATGCA_site866],8.73 ± 0.37
10,TTTATAATAAAATTTTTACACACTTTAAAAAAAAAA [CACACA_site8070],8.07 ± 0.37
11,GTTTCCTTAATATTCACACACATATATATAATATAT [CACACA_site1856],8.95 ± 0.33
12,AATATATTTTAATACACACACACATATATATATATA [CACACA_site5969],10.3 ± 0.34
13,ATATCTTAAATTATTTGTACATATATATATATATAT [XGTACX_site8034],10.3 ± 0.27
14,TTTTAATGAAAACACACACACACATATATATATATA [CACACA_site5295],10.3 ± 0.11
15,TTAATTTACATGAACTGTACATAACATTTTTTTAAA [XGTACX_site4672],8.38 ± 0.38
16,AATATATATATATGTGCACACATATATAATATGTAT [CACACA_site716],8.53 ± 0.28
17,ATATATATTATATATTGTACATATTATATTCATTAT [XGTACX_site1766],8.57 ± 0.3
18,CACAAATATACAAATACACACAAATATACAAATACA [CACACA_site2385],8.7 ± 0.41
19,AAATAAATAATTTAATGTACATATATAATATATATA [XGTACX_site1831],8.5 ± 0.11
20,AAGAAAAAAAAAAAAACACACATATATTTATTTATA [CACACA_site7042],8.06 ± 0.47
21,GTTTTTATCATATCATGTACGTATTTTATTTTTTTT [XGTACX_site8643],9.03 ± 0.32
22,TATATGCAAAATGTCACACATGTGATAAATACATAT [CACACA_site4302],8.72 ± 0.36
23,TATATATATATATATTGTACATTTTTTTTTTTTTTT [XGTACX_site7891],10.1 ± 0.23

row,Sequence,gcPBM binding intensity (ln)
1,CACAGACACGGACACACACACATATATATATATATA [CACACA_site5248],10.2 ± 0.26
2,TAAATTTAGAAACACACACACATATATATATATATA [CACACA_site847],10.3 ± 0.4
3,GTATATATATATTTATGTACTTACCTACATAATTAT [XGTACX_site4435],8.84 ± 0.24
4,AGAAACCTTGTTAGTTAGCATATATATATATATATA [CACACA_negctrl_site372],10.2 ± 0.49
5,TAAAAAATTTTATATTCACACACATATATATATATA [CACACA_site8109],10.1 ± 0.31
6,TCAAAAAAGACACACCGTACATACTATTTGGACAGG [XGTACX_site7699],8.51 ± 0.36
7,GACACCTGCATGAAAGTGCAAAATAGAAAAGGAACA [GTGCAC_site9593],9.22 ± 0.38
8,ATGTTTATTTATTTATGTACTTATATATTTATATAT [XGTACX_site7924],8.78 ± 0.34
9,ATATTAAGAATGTATACATGCATATATATATAGTAC [TGCATGCA_site219],9.17 ± 0.42
10,CCTTACTTCTTATAAAGTACCCAATGATATACATTA [XGTACX_site1554],8.41 ± 0.31
11,TTGTATCCTTAATGCATGCACCAAATAACAAAAGTA,10.2 ± 0.38
12,GCGTTATTAAATAATTCACACACATATATATATATA [CACACA_site8711],10 ± 0.38
13,ACAAATACAAAAAAAGGTACACACATAATATATTTA [XGTACX_site5515],8.72 ± 0.51
14,ATATATATATATATATGTACATAAATATAAATTTAA [XGTACX_site8715],10.2 ± 0.24
15,GATTATATTATATATTAAATATAAATATGTATTATA [TGCATGCA_negctrl_site66],8.04 ± 0.42
16,AAAAAAAAAAAAAAAGTGCACTGAAAATATATTGAA [GTGCAC_site9395],9.04 ± 0.2
17,TAAAGAGTTACCATTTGTACTTACGCACACATAAAA [XGTACX_site3145],8.45 ± 0.37
18,TATATATATATGTATACACACATATGTATGTTATGT [CACACA_site4053],9.65 ± 0.28
19,TGTTCATTTATTTACTTACACACTTTATATATGTGG [CACACA_site1410],8.79 ± 0.53
20,AAAATATATACAATATGTACATATATATATATATAT [XGTACX_site1898],9.96 ± 0.35
21,TATTTAAGAATATGAAGTACATATATTATTTAAAAA [XGTACX_site7897],8.15 ± 0.29
22,TATATATATATATATACACACTATATAATTCAAACA [CACACA_site4712],10.1 ± 0.33
23,TTTTGCTTTTTTTTTCTTTTTTGTTTTATATATATT [CACACA_negctrl_site103],8.51 ± 0.53

row,Sequence,gcPBM binding intensity (ln)
1,TACAGAAATTTATATATATATATATATATATATATA [XGTACX_negctrl_site209],9.95 ± 0.62
2,AAAATAATTGTTTACACACCCATTTGTAATTTTACC [CACACA_site3614],8.54 ± 0.37
3,AGGATATGCAGACACACACACATATATATATATATA [CACACA_site2201],10.3 ± 0.41
4,TTTTTTGCTAAAAAGAGTACTAATAAAAAATTTATT [XGTACX_site5235],8.34 ± 0.34
5,TAAAATGTACAGGACGCACACACATATATATATATA [CACACA_site3673],10.1 ± 0.22
6,TTATACACAAAAAAAAAAATATATATATATATATAT [XGTACX_negctrl_site5],10.2 ± 0.61
7,AAACATATATACATATGTACATATATACATATATGT [XGTACX_site5779],8.4 ± 0.26
8,TTTTTATTTTTAAAGGCACACACATTTTTATTTTTA [CACACA_site8624],8.41 ± 0.31
9,TATATATTAGAAGATAGTACATATATATTTATTAAT [XGTACX_site1011],8.53 ± 0.24
10,TATTATATATTAAATGCATGTAAAAATAATATTAAA [TGCATGCA_site643],9.24 ± 0.44
11,TTTATTAATTTATAGTGTACATATTAATAATATATT [XGTACX_site7949],8.35 ± 0.2
12,ACGTATCAAAAAATTTGTACATATATATATATATAT [XGTACX_site1024],10.1 ± 0.35
13,TTGGCATACAGACACACACACACACCCCCACATATA [CACACA_site590],9.43 ± 0.61
14,TATAATTATTTTTTCACACATATGTATTTATATATA [CACACA_site4205],8.88 ± 0.43
15,ATATATATATATATATGTACACAGGACAATAATCCT [XGTACX_site6383],10.2 ± 0.33
16,TATATATATATATATACACACTTGTGCAGAATATTA [CACACA_site5257],10 ± 0.55
17,ATTTAAAATGGTTATACACACATAAAAGGGGAAATG [CACACA_site2649],8.95 ± 0.57
18,TAAATAAATATATATACACACATATATATATATATA [CACACA_site598],10.1 ± 0.36
19,TTTTGGTTAATTCCCCCCATTACATTATGTCATGTC [CACACA_negctrl_site229],10.185 ± 0.007
20,AATAAATAAATATATTGTACATATATATATATATAT [XGTACX_site8627],10.2 ± 0.4
